VP16 counter: counter-screen for ROR gamma inhibitors: Gal4-VP16 reporter; Drosophila S2 Gal4-VP16 UAS-luciferase, luminescence, 20 h; Potency, µM (doses to about 53.6 µM), without a hit: at the top dose activity, negative = inhibition, hits mostly inhibitors; 3.5% of 310,000 active;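 also: Gal4-VP16 expression switched on by copper sulfate through the metallothionein promoter; nearly all actives have a fitted effect of over 50% in size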
Luc counter: Kinase-Glo luciferase inhibition (counter-screen) | 0.28% of 200,000 active | Potency, µM (doses to about 38.3 µM), for inactives: at the highest dose activity change, negative = inhibition, usual class: inhibitors | Kinase-Glo luciferase, ATP luminescence, 8 min | AID 1379 | Q27757; also: nearly all actives have a fitted effect of over 60% in size
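Luminescence was the read-out, taken after 8-minute incubation at ambient temperature. Luciferase turned over luciferin with 10 uM ATP in imidazole pH 7.2 buffer containing KCl, MgCl2, Tween 20 and BSA.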
RORgamma inh: ROR gamma (mouse) transcription inhibition; P51450; AID 2551; Drosophila S2 Gal4-RORgamma UAS-luciferase reporter, 20 h; Potency, µM (highest dose often 53.6 µM), for the others: at the top dose activity change, negative = inhibition, actives largely listed as inhibitors; 5.4% of 310,000 active; also: nearly all actives have a fitted effect of over 60% in size
Target sequence (P51450 whole entry, looked up, the tested form may be a part): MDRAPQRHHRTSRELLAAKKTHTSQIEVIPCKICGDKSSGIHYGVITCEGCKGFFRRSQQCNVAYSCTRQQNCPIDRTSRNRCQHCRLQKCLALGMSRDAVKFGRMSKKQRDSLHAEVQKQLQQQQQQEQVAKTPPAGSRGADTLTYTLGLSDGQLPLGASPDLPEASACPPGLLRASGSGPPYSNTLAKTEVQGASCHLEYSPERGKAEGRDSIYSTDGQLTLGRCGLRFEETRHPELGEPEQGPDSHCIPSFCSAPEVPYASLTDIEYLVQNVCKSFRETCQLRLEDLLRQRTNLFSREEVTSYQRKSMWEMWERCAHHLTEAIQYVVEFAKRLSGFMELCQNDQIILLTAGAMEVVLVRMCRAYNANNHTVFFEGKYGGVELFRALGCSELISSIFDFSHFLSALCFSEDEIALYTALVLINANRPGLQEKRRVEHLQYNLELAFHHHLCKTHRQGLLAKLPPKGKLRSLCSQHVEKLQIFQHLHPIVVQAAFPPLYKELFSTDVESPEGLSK
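Stably transfected Drosophila Schneider cells are the test system, with ROR gamma fused to Gal4 and luciferase under UAS control; luminescence is read after 20 hr of 700 uM copper sulfate induction at ambient temperature.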
Starred values were filed as active, the others as inactive; [ ] = remark or other dose. Sampled rows, rich in hits. Any-hit rate of the full collection: about 6.2%. Calls follow the shape of the dose curve; as a rule, active = well fitted curve in the direction sought with a large enough effect; inconclusive = small, poorly fitted or top-dose-only effect, or another doubt; inactive = no such curve, though single readings can be large; an effect the other way counts as inactive or inconclusive. % is scaled to controls: 0 for no effect and ±100 for the full control effect; potency is read from the fitted curve at half-maximal effect.

`Cc1ccccc1C(=O)NNC(=O)c1ccc(F)cc1` gave VP16 counter -2%, Luc counter -9% and RORgamma inh 3%.
O=C(NCCCN1CCOCC1)c1ccc(CSc2ccc(Cl)cc2)cc1 was read as VP16 counter 5%, Luc counter 4% and RORgamma inh 18%.
Screening S=C(NCCc1ccccc1)N1CCN(C(c2ccccc2)c2ccccc2)CC1 returned VP16 counter inconclusive, Luc counter 3% and RORgamma inh 10µM*.
Screening Cc1ccc(NC(=O)c2cc(S(=O)(=O)NCCc3ccccc3)ccc2F)cc1Cl returned VP16 counter inconclusive, Luc counter 4% and RORgamma inh inconclusive.
Screening CCN(CC(=O)Nc1c(F)cccc1F)C(=O)C1CCCN(C(=O)c2ccc(Cl)cc2)C1 (configuration not stated) returned VP16 counter 11µM* and RORgamma inh 10µM*.
`O=C(CNC(=O)c1ccccc1)N/N=C/c1ccc([N+](=O)[O-])o1` gave VP16 counter 18µM*, Luc counter -3% and RORgamma inh -28%.
Screening CCOC(=O)C1=C(C)N(CC(C)C)C(=O)/C1=C\c1ccc(OCC(=O)Nc2ccccc2)cc1 returned VP16 counter -7%, Luc counter -2% and RORgamma inh 32%.
Screening CC(Oc1ccc(Cl)cc1Cl)C(=O)N/N=C1\CCCc2ccccc21 (configuration not stated) returned VP16 counter 0%, Luc counter -2% and RORgamma inh -21%.
For Cc1cccc(C)c1OCCNC(=O)C(=O)NCc1ccco1 the results were VP16 counter 5%, Luc counter -1% and RORgamma inh 7%.
Screening COc1ccc(C)cc1N=Nc1ccc(O)c2ncccc12 returned VP16 counter 0.63µM*, Luc counter -5% and RORgamma inh 0.79µM*.
COC(=O)c1sc(NC(=S)NC(=O)c2ccccc2)nc1C was read as VP16 counter inconclusive, Luc counter 3% and RORgamma inh inconclusive.
CCOc1cc(C(=O)Oc2cc(C)[nH]c(=O)c2[N+](=O)[O-])cc(OCC)c1OCC was read as VP16 counter 0% and RORgamma inh 1%.
For NC(=O)COc1ccccc1 the results were VP16 counter -1% and RORgamma inh 29%.
For Cc1c(C(=O)OCC(=O)Nc2ccc(S(N)(=O)=O)cc2)oc2c1ccc1ccccc12 the results were VP16 counter inconclusive, Luc counter -1% and RORgamma inh 35%.
C/C=C\C1=C(CO)[C@H](O)[C@H]2OC2[C@@H]1O (some centres not stated) was read as VP16 counter 8%[10 µM] and RORgamma inh 0%[10 µM].
For CCCC(=O)Nc1nc2ccc(OCC)cc2s1 the results were VP16 counter -26%, Luc counter 4% and RORgamma inh inconclusive.
For O=C1CS/C(=N/N=C\c2ccn[nH]2)N1 the results were VP16 counter inconclusive and RORgamma inh 10µM*.
O=C(/C=C/c1cccc(Cl)c1)c1nc2ccccc2[nH]1 was read as VP16 counter inconclusive, Luc counter -15% and RORgamma inh 3.2µM*.
Screening CCN(CC)CCOC(=O)c1ccc(NC(=O)CCCN2C(=O)/C(=C/c3cccs3)SC2=S)cc1 returned VP16 counter 11µM* and RORgamma inh 22µM*.
Screening Cc1ccc(-c2c[nH]c(=S)n2-c2ccccc2F)cc1 returned VP16 counter 5µM*, Luc counter 0% and RORgamma inh 1.6µM*.
`CCCCC[C@]12Cc3cc(OC)c(OC)cc3[C@H](O1)c1c(cc(C)oc1=O)O2` gave VP16 counter 1%[10 µM] and RORgamma inh 1%[10 µM].
Screening CC(=O)C1=C(C)NC(SCC(=O)c2ccc(-c3ccccc3)cc2)=C(C#N)C1c1cccnc1 (configuration not stated) returned VP16 counter -5%, Luc counter -3% and RORgamma inh -21%.
For O=C(/C=C/Nc1cccc(F)c1)c1ccco1 the results were VP16 counter inconclusive, Luc counter -24% and RORgamma inh inconclusive.
For Cc1cccc(N2CCN(CC(=O)Nc3nccs3)CC2)c1C the results were VP16 counter -12%, Luc counter -1% and RORgamma inh 10µM*.
Screening COc1ccc(NC(=S)c2ccc3ccccc3n2)cc1 returned VP16 counter 13µM* and RORgamma inh 4µM*.
Cc1cc(NC(=O)C(C)Oc2ccc(Cl)cc2Cl)no1 (configuration not stated) was read as VP16 counter 27% and RORgamma inh 18%.
`O=C(COc1ccc(Br)cc1Br)NC(=S)N1CCCc2ccccc21` gave VP16 counter 6%, Luc counter 2% and RORgamma inh 2%.
`CS(=O)(=O)Nc1cccc(-c2cnc3ccccc3n2)c1` gave VP16 counter 1% and RORgamma inh 2%.
`O=C(O)c1ccccc1NS(=O)(=O)c1ccc(Cl)c(Cl)c1` gave Luc counter -2%.
Screening Cc1ccc2oc(-c3cccc(NC(=O)Cc4cccs4)c3)nc2c1 returned VP16 counter -16%, Luc counter -4% and RORgamma inh -22%.
Oc1c(C=C2N=c3ccccc3=N2)sc(=S)n1-c1ccc2ccccc2c1 was read as VP16 counter inconclusive and RORgamma inh 10%.
Cc1ccccc1/C=N/Nc1ccnc2cc(Cl)ccc12 was read as VP16 counter inconclusive, Luc counter 0% and RORgamma inh inconclusive.
`COc1ccc(N2CC(C(=O)N[C@@H](C)C(=O)NC3CCCCC3)CC2=O)cc1` (some centres not stated) gave VP16 counter -9% and RORgamma inh 3%.
`Cc1ccc(Nc2nc3c(c(=O)[nH]2)CCCC3)cc1` gave VP16 counter inconclusive, Luc counter -3% and RORgamma inh 16%.
For C=CCOc1ccc(CNn2cn[nH]c2=S)cc1 the results were VP16 counter inconclusive, Luc counter -3% and RORgamma inh 13µM*.
CCOC(=O)c1cnc(SC2CCc3ccccc3C2=O)nc1N (configuration not stated) was read as VP16 counter 4%, Luc counter -6% and RORgamma inh 14%.
Screening COc1cc(NC(=S)Nc2ccccn2)c(OC)cc1Cl returned VP16 counter 7.1µM*, Luc counter -1% and RORgamma inh 1.3µM*.
`CC(C)C[C@@H](CC(=O)N[C@@H](CCC(=O)O)CC(=O)O)NC(=O)[C@@H]1CNCC[C@H]1NC(=O)C[C@@H](NC(=O)C[C@H](CO)NC(=O)[C@@H]1CCCC[C@H]1N)C(C)C` gave VP16 counter 3%, Luc counter -2% and RORgamma inh -12%.
`COc1cc2nc3c(c([Si](C)(C)C(C)(C)C)c2cc1OC)Cn1c-3cccc1=O` gave VP16 counter -2%, Luc counter -3% and RORgamma inh 17%.
Screening C/C=C(\C)C(=O)C[Si](C)(C)c1ccccc1 returned VP16 counter -2%, Luc counter -1% and RORgamma inh 1%.
Screening N=C(N)SCCc1ccc(OCc2ccc([N+](=O)[O-])cc2)cc1 returned VP16 counter -22%, Luc counter -2% and RORgamma inh -29%.
